Assay outcomes (PubChem BioAssay)
Sampled rows, rich in hits. Any-hit rate of the full collection: about 2.4%.
FEN1 inhibitor = qHTS Assay for the Inhibitors of Human Flap endonuclease 1 (FEN1). P39748. Recombinant FEN1 flap cleavage, fluorescence, 15 min. Potency, µM (highest dose often 114 µM), inactives show at the highest dose activity change, negative = inhibition, usual class: inhibitors. 390,000 compounds, 0.35% hits. AID 588795, 2011; also: % is scaled to controls: 0 for no effect and ±100 for the full control effect; nearly all actives have a fitted effect of over 65% in size
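FEN1 at 10 nM preincubated with compounds 15 min at room temperature, then flap DNA substrate added at 50 nM final. Signal read at 0 and 15 min; concentration-response fitted with four-parameter Hill equation.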
POLK inh = qHTS for Inhibitors of Polymerase Kappa | DNA polymerase kappa (Homo sapiens), Q9UBT6 | purified Pol kappa, fluorescent DNA synthesis assay, 10 min | Potency, µM (titrated, usually from 107 µM), for inactives: top-dose activity, negative = inhibition, most hits filed as inhibitors | 400,000 compounds, 0.53% hits | AID 588579, 2011; also: % is scaled to controls: 0 for no effect and ±100 for the full control effect
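Kinetic fluorescence readout at 0 and 10 min followed reaction start with substrate at 50 nM final. Beforehand, enzyme (10 nM Pol kappa) stood 15 min with compound at room temperature; buffer-only wells were negative controls.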
Pol beta inh = qHTS Assay for Inhibitors of DNA Polymerase Beta | Pol beta primer extension/strand displacement, fluorescence kinetic | Potency, µM (titrated, usually from 114 µM), for the others: at the highest dose activity change, negative = inhibition, actives largely listed as inhibitors | 340,000 compounds, 1.3% hits | AID 485314, 2010 | P06746; also: % is scaled to controls: 0 for no effect and ±100 for the full control effect
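Homogeneous kinetic assay of primer extension and strand displacement by 10 nM Pol beta, preincubated 15 min at room temperature with compound before 50 nM substrate (final) was added. Read at 0 and 10 min; four-parameter Hill fit.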
POLH inh = qHTS for Inhibitors of Polymerase Eta; Potency, µM (top dose mostly 114 µM), for the others: at the top dose activity change, negative = inhibition, most hits filed as inhibitors; 390,000 compounds, 1.2% hits; recombinant Pol eta, fluorescent DNA replication assay; AID 588591, 2011; DNA polymerase eta (Homo sapiens), Q9Y253; also: % is scaled to controls: 0 for no effect and ±100 for the full control effect
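Pol eta at 10 nM preincubated with compounds 15 min at room temperature; reaction started with fluorescent substrate (50 nM final) and read kinetically at 0 and 10 min.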
WRN inhibitor = qHTS for Inhibitors of WRN Helicase; Bifunctional 3'-5' exonuclease/ATP-dependent helicase WRN (Homo sapiens), Q14191; 360,000 compounds, 0.46% hits; Potency, µM (top dose mostly 114 µM), for inactives: at the top dose activity change, negative = inhibition, actives largely listed as inhibitors; AID 651768, 2012; WRN helicase unwinding, fluorescent forked duplex, kinetic; also: % is scaled to controls: 0 for no effect and ±100 for the full control effect; nearly all actives have a fitted effect of over 55% in size
Target sequence (Q14191 whole entry, looked up): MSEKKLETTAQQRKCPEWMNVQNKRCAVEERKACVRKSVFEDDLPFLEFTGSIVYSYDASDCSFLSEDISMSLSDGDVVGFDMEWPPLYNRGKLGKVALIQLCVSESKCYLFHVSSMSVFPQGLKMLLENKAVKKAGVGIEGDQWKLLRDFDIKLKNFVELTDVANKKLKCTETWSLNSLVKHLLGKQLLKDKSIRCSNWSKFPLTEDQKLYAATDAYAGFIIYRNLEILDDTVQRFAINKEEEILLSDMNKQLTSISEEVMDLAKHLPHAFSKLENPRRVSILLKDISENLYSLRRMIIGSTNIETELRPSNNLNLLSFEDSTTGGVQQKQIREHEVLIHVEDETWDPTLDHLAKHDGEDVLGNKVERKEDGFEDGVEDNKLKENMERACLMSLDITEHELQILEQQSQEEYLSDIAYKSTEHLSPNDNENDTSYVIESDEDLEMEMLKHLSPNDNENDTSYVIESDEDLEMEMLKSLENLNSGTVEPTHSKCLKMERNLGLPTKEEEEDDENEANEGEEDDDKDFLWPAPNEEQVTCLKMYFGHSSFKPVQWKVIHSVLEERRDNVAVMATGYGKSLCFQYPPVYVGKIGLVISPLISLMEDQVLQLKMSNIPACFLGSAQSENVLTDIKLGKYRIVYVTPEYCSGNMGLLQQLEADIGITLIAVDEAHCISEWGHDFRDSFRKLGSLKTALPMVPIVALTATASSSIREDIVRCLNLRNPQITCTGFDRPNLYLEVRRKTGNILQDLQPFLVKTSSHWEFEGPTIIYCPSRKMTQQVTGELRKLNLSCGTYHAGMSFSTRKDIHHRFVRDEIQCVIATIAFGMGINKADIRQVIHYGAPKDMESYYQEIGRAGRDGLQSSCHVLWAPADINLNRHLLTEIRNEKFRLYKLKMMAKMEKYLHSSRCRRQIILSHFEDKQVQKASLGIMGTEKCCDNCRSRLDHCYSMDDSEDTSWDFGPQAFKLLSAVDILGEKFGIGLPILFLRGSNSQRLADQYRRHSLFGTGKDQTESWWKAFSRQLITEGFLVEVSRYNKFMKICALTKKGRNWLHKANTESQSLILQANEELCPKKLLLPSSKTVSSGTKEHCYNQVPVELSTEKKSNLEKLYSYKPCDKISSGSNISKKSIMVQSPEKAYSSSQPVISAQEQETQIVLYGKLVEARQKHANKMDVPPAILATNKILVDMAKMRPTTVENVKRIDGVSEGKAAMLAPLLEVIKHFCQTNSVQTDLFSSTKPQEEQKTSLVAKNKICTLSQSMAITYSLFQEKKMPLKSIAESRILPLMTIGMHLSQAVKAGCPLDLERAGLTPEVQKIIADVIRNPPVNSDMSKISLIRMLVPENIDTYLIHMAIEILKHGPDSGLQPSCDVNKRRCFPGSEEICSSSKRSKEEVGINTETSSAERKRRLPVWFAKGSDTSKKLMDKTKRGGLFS
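Primary qHTS, 1536-well format. 20 nM WRN + compound, 15 min RT; start with 100 nM forked fluorophore/quencher duplex, 2 mM ATP (final); kinetic read ex 525/em 598 nm.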
Pol iota inh = qHTS for Inhibitors of Polymerase Iota; DNA polymerase iota (Homo sapiens), Q9UNA4; Pol iota fluorescent replication assay, 10 min; Potency, µM (top dose mostly 115 µM), for the others: at the highest dose activity, negative = inhibition, most hits filed as inhibitors; 390,000 compounds, 1% hits; AID 588590, 2011
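Fluorescent replication assay read twice, at 0 min and 10 min after adding 50 nM (final) substrate. Enzyme (10 nM) and compounds were first incubated 15 min at room temperature; enzyme-free buffer wells were negative controls.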
An asterisk follows results filed as active; u = inconclusive; x = no result shown; ! = a repeat was not active; [ ] = another dose, or the depositor's remark. Calls follow the shape of the dose curve; as a rule, active = well fitted curve in the direction sought with a large enough effect; inconclusive = small, poorly fitted or top-dose-only effect, or another doubt; inactive = no such curve, though single readings can be large; an effect the other way counts as inactive or inconclusive. Potency is read from the fitted curve at half-maximal effect.

SMILES | FEN1 inhibitor | POLK inh | Pol beta inh | POLH inh | WRN inhibitor | Pol iota inh
COc1ccc(Cc2nnc(Nc3ccccc3)s2)cc1Br | u | -2% | 56µM* | u | 56µM* | u
NC(=O)c1c(NC(=O)COC(=O)c2ccc(O)c(Cl)c2)sc2c1CCCC2 | u | -25% | x | 50µM* | -33% | u
CC(=O)OCCNc1cc(SCc2ccco2)c2nonc2c1[N+](=O)[O-] | u | 79µM* | u | u | u | 18µM*
CCc1c(C)[nH]n(-c2ccc(Oc3ccccc3)c(S(=O)(=O)O)c2)c1=O | u | 35µM* | 25µM* | 11µM* | u | 18µM*
Cc1nc(S/C(=C/c2ccc(-c3ccc(Cl)cc3)o2)C(=O)O)n[nH]1 | -3% | -21% | 18% | 25µM* | -18% | -5%
O=C(NCCNCc1ccccc1)c1ccco1 | -21% | u | x | 50µM* | 0%[11.6 µM] | 20µM*
O=C(NC1CCCC1)c1ccc(COCC(F)(F)C(F)F)o1 | 0% | -6% | 29% | -9% | 0% | 1%[58.9 µM]
O=C(Nc1ccc(F)cc1)c1ccc2c(c1)S(=O)(=O)N=C1CCCCCN12 | -6% | 6% | x | -5% | 6% | 19%
Cc1cc(C(=O)COC(=O)c2cc(Cl)ccc2N)c(C)n1Cc1ccco1 | -11% | -41% | 40µM* | -16% | -27% | u
CCOc1cc(Br)cc(/C=C2\SC(=Nc3ccccc3)NC2=O)c1O | -30% | -5% | u | u | -9% | u
O=C(NN1C(=O)/C(=C/C=C/c2ccccc2)SC1=S)c1ccncc1 | -3% | -8% | -12% | -7% | -33% | u
Cc1ccnc(NS(=O)(=O)c2ccc(Cl)nc2)c1 | -3% | -2% | 11% | -5% | -3% | 49%
C=CC(=O)NCC1OCCc2ccccc21 (centres undefined) | 8% | 1% | 3% | -14% | -8%[57.1 µM] | 56%
CSc1nc2ccc(NC(=O)NC(=O)c3c(F)cccc3F)cc2s1 | 7% | 3% | -19% | 6% | -29% | 123%
CCc1nnc(N/N=C/c2cc(Br)c(O)cc2O)n1N | 1% | 1% | 0% | -13% | -9%[11.6 µM] | 8.9µM*
NCCNCCNCCN | 19% | 0% | 7% | -9% | 5% | -18%
Nc1c2c(=O)[nH]c(O)cc2nn1-c1ccccc1 | u | u | x | 50µM* | -2%[11.6 µM] | 8.9µM*
Cc1ccc(N2CCN(S(=O)(=O)c3nnc(NC(=O)c4ccco4)s3)CC2)cc1 | 14% | -16% | u | 79µM* | -3%[11.6 µM] | -13%
C=CCn1c(SCc2cc(=O)n3ccsc3n2)nc2sc(C)c(C)c2c1=O | 6% | -42% | 50µM* | u | -11%[57.1 µM] | 32µM*
CCOC(=O)c1c(NC(=O)C2CC(Cl)=CCC2C(=O)O)sc2c1CCCCC2 (centres undefined) | -16% | -23% | 35µM* | -11% | -19% | -1%
CCC(=O)O[C@H](CC(=O)O)C[N+](C)(C)C | x | -8%[19.4 µM] | x | x | x | x
COC(=O)c1cc(C(=O)OC)cc(N2C(=O)CC(NNC(=O)c3ccccc3Br)C2=O)c1 (centres undefined) | 2% | -10% | 14% | -3% | -4% | 6%
O=C1CC(=O)N(CCNc2ncc(C(F)(F)F)cc2Cl)C(=O)N1 | -1% | u | 56µM* | -13% | -1%[57.1 µM] | 25µM*
CCOc1ccccc1N1CC(C(=O)N(CC)C2CCS(=O)(=O)C2)CC1=O (centres undefined) | -3% | -20% | x | 50µM* | -1%[11.6 µM] | u
Cc1ccccc1OCC(=O)NNC(=O)c1ccc(-c2ccccc2)cc1 | 0% | -20% | u | -2% | -24% | 79µM*
SMILES | FEN1 inhibitor | POLK inh | Pol beta inh | POLH inh | WRN inhibitor | Pol iota inh
CCNC(=S)N/N=C1\C(=O)c2cccc3cccc1c23 | -1% | -1% | -3% | 1% | -5% | 12%
CCN(c1ccccc1)S(=O)(=O)c1ccc(C(=O)NCCCN2CCOCC2)cc1 | -16% | 1% | x | 4% | 9% | -9%
Cc1ccc(C(=O)Nc2nnc(S(=O)(=O)N3CCCc4ccccc43)s2)cc1 | 23% | -11% | u | 89µM* | x | 100%
CCc1ccc(S(=O)(=O)/N=C2\C=CC(=O)c3ccccc32)cc1 | x | x | 17% | x | x | x
O=c1c2oc3ccccc3c2[nH]c(=S)n1-c1ccccc1 | 6% | -10% | 2% | -16% | -10% | 4%
CC1=CCC2C(=O)N(c3nc4ccccc4n3C)C(=O)C2C1 (centres undefined) | 2% | -24% | 25µM* | u | -14% | u
CC(=O)N1CCc2c(sc(NC(=O)c3ccc([N+](=O)[O-])o3)c2C(N)=O)C1 | x | x | x | 50µM* | -12% | x
COc1cc2[nH]c(=O)[nH]c(=O)c2cc1OC | x | 5%[12 µM] | x | x | x | x
CCOc1ccc(NC(=O)CNC(=O)c2nn(-c3ccc(OC)c(OC)c3)c(=O)c3ccccc23)cc1 | 12% | -1% | -25% | -28% | -30% | u
CSC1=NSC2=NC(=O)/C(=C/c3coc4ccc(O)cc4c3=O)C(=N)N12 | 45µM* | 40µM* | 25µM* | 3.2µM* | 45µM* | u
O=C(Nc1ccc(C(=O)O)cc1)/C(=C\c1ccc2c(c1)OCO2)NC(=O)c1ccccc1 | 4% | -11% | -1% | 7% | -11% | -14%
Cc1ccc(NC(=O)c2cc(-c3cccs3)nc3ccccc23)nc1 | -5% | -3% | u | -16% | -11% | -18%
COc1cc2c(NC3CCN(C)CC3)nc(N3CCCN(C)CC3)nc2cc1OCCCN1CCCC1 | 10µM* | u | x | x | x | u
COc1cc(C(=O)NC2CCN(C)CC2)ccc1Nc1ncc2c(n1)N(Cc1ccccc1)CCC(=O)N2C | u | -10% | x | -12% | -15% | 39%
O=C(/C=C/c1ccncc1)c1ccc(NC(=O)c2ccccc2F)cc1 | u | -10% | 16µM* | -15% | u | u
O=C(O)Cn1c(CCS(=O)(=O)c2ccc(Br)cc2)nc2ccccc21 | 3% | -36% | 14µM* | 20µM* | u | 74%
CC1=C(C(=O)N(C(C)C)C(C)C)CC(CC(=O)NCCCN(C)C)C(=O)N1Cc1ccc(C(C)(C)C)cc1 (centres undefined) | x | x | x | x | -3% | x
COc1ccc(C2C=C(c3ccccc3)Nc3nc(NS(=O)(=O)c4ccc(Cl)cc4)nn32)cc1 (centres undefined) | -6% | 1% | 12% | 89µM* | x | 28%
O=C(CSc1nc(-c2ccccc2)no1)N1CCN(c2ccccc2F)CC1 | -3% | -9% | 1% | -12% | x | 89µM*
COC(=O)Cc1[nH]nc2c1C(c1ccc(O)c(OC)c1)C(C#N)=C(N)O2 (centres undefined) | 14% | -32% | -2% | 45µM* | -21%[57.1 µM] | 8.9µM*
CC1=CC(C)(C)NC(=S)N1c1ccc(C)c(C)c1 | 4% | -8% | 20% | -5% | -1% | 48%
